Reference: PubChem BioAssay (NCI)
This is part of a sample that, as a whole, favours compounds with a hit. Of some 79,000 tested, about 15% had one in any assay. A number with no mark means an inactive call. Active and inactive are the calls of the source. Cut-off read from the data, not from the text of the source: active = growth inhibition above about 70%; inactive = the rest.

What was measured:
[1] = NCI Yeast Anticancer Drug Screen. Data for the rad52 strain (AID 147);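 note: 0% = growth of vehicle-treated control cultures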; details: S. cerevisiae rad52 mutant growth inhibition, stronger effect = higher value
Summary of the method: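 Screen used a yeast mutant impaired in DNA repair. After compound exposure, growth was measured. Values reflect inhibition compared with vehicle-treated cells.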

[2] = NCI Yeast Anticancer Drug Screen. Data for the wt1 strain (AID 149);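 note: 0% = growth of vehicle-treated wt1 cultures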; details: S. cerevisiae wt1 strain (SPY 50644) growth inhibition, stronger effect = higher value
Summary of the method: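 wt1 strain grown with compound or vehicle; inhibition taken from the growth difference.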

[3] = NCI Yeast Anticancer Drug Screen. Data for the rad50EPP+ strain (AID 151);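 note: 0% = growth of vehicle-treated control cultures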; details: S. cerevisiae rad50 mutant strain, stronger effect = higher value
Summary of the method: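 Exposing the rad50EPP+ strain to each compound, growth was compared with vehicle-only cultures to give inhibition.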

[4] = NCI Yeast Anticancer Drug Screen. Data for the mgt1 strain (AID 153); details: S. cerevisiae mgt1 mutant growth inhibition, stronger effect = higher value
Summary of the method: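 Genetically defined yeast (mgt1) treated with compound; inhibition of growth expressed against vehicle-treated controls.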

[5] = NCI Yeast Anticancer Drug Screen. Data for the rad50 strain (AID 155);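 note: 0% = growth of vehicle-only cultures of the same strain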; details: S. cerevisiae rad50 strain growth inhibition, stronger effect = higher value
Summary of the method: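 DNA repair mutant yeast, compound exposure, growth read-out; inhibition is taken relative to vehicle.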

[6] = NCI Yeast Anticancer Drug Screen. Data for the mec2-1 strain (AID 157); details: S. cerevisiae mec2-1 strain, stronger effect = higher value
Summary of the method: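 Readout is yeast growth inhibition, normalised to vehicle-treated controls, in the mec2-1 strain exposed to compound.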

[7] = NCI Yeast Anticancer Drug Screen. Data for the rad14 strain (AID 159);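 note: 0% = growth of vehicle-treated control cultures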; details: S. cerevisiae rad14 strain growth inhibition, stronger effect = higher value
Summary of the method: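 DNA repair-defective yeast, compound-exposed; % growth inhibition derived by comparison with vehicle-treated controls.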

[8] = NCI Yeast Anticancer Drug Screen. Data for the sgs1 mgt1 strain (AID 161);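 note: 0% = growth of cultures given vehicle only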; details: S. cerevisiae sgs1 mgt1 strain, stronger effect = higher value
Summary of the method: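 Percent growth inhibition was derived by comparing compound-exposed mutant yeast with vehicle-exposed cultures. The strain carries alterations in DNA damage repair.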

[9] = NCI Yeast Anticancer Drug Screen. Data for the CLN2oe strain (AID 163);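 note: 0% = growth of vehicle-only control cultures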; details: S. cerevisiae CLN2oe strain, stronger effect = higher value
Summary of the method: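 Values reflect how much compound exposure reduced yeast growth, referenced to vehicle-exposed cells. Assay organism is a strain with a defined genetic change affecting cell-cycle control.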

[10] = NCI Yeast Anticancer Drug Screen. Data for the cln2 rad14 strain (AID 165);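 note: 0% = growth equal to vehicle treated cultures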; details: S. cerevisiae cln2 rad14 strain, stronger effect = higher value
Summary of the method: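 Relative to vehicle controls, growth inhibition of compound-treated cln2 rad14 yeast was recorded.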

[11] = NCI Yeast Anticancer Drug Screen. Data for the bub3 strain (AID 167); details: S. cerevisiae bub3 mutant strain, stronger effect = higher value
Summary of the method: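 In this screen, a yeast mutant lacking normal mitotic checkpoint function is challenged with compound. Relative growth versus vehicle gives the inhibition value.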

[12] = NCI Yeast Anticancer Drug Screen. Data for the wt2 strain (AID 169);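 note: 0% = growth of vehicle-treated yeast cultures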; details: S. cerevisiae wt2 strain growth inhibition, stronger effect = higher value
Summary of the method: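 Values express reduction in yeast growth under compound treatment, referenced to vehicle-treated cells.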

[13] = NCI Yeast Anticancer Drug Screen. Data for the mlh1 strain (AID 171);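 note: 0% = growth of vehicle-treated control cultures of the same strain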; details: S. cerevisiae mlh1 strain growth inhibition, stronger effect = higher value
Summary of the method: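 Steps: expose the defined-mutant yeast strain to compound; expose a parallel culture to vehicle; measure growth; express compound effect as inhibition relative to the vehicle culture.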

[14] = NCI Yeast Anticancer Drug Screen. Data for the sgs1 strain (AID 173);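 note: 0% = growth of vehicle-only control cultures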; details: S. cerevisiae sgs1 mutant, stronger effect = higher value
Summary of the method: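 Treat defined-mutant yeast with compound; measure growth; calculate inhibition relative to vehicle-treated cells.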

[15] = NCI Yeast Anticancer Drug Screen. Data for the mlh1 rad18 strain (AID 175); details: S. cerevisiae mlh1 rad18 strain growth inhibition, stronger effect = higher value
Summary of the method: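 Test agents were incubated with a yeast strain of defined genotype (DNA damage repair defect). Inhibition of growth was derived by comparison with vehicle-exposed cultures.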

[16] = NCI Yeast Anticancer Drug Screen. Data for the rad18 strain (AID 177); details: S. cerevisiae rad18 mutant growth inhibition, stronger effect = higher value
Summary of the method: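 A genetically defined yeast mutant impaired in DNA damage repair was treated with test compounds, then its growth was measured against cultures receiving vehicle alone.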

[17] = at 5.0 µM (retest, dose inferred, filed as 0.5)
[18] = at 50.0 µM (retest, dose inferred, filed as 5.0)

Compound: Cc1cc(CO)c(O)c(CNCc2cc(C)cc(CO)c2O)c1
- growth inhibition ([1]; at 1.2 µM): 4%
- growth inhibition ([1]; at 3.7 µM): 8%
- growth inhibition ([1]; at 11.0 µM): 14%
- growth inhibition ([1]; at 33.0 µM): 22%
- growth inhibition ([1]; at 100.0 µM): 98% (active)
- growth inhibition ([2]; at 1.2 µM): 24%
- growth inhibition ([2]; at 3.7 µM): 15%
- growth inhibition ([2]; at 11.0 µM): 25%
- growth inhibition ([2]; at 33.0 µM): 38%
- growth inhibition ([2]; at 100.0 µM): 98% (active)
- growth inhibition ([3]; at 1.2 µM): -24%
- growth inhibition ([3]; at 3.7 µM): -23%
- growth inhibition ([3]; at 11.0 µM): -33%
- growth inhibition ([3]; at 33.0 µM): -29%
- growth inhibition ([3]; at 100.0 µM): -13%
- growth inhibition ([4]; at 1.2 µM): -13%
- growth inhibition ([4]; at 3.7 µM): -17%
- growth inhibition ([4]; at 11.0 µM): -18%
- growth inhibition ([4]; at 33.0 µM): -9%
- growth inhibition ([4]; at 100.0 µM): 98% (active)
- growth inhibition ([5]; at 1.2 µM): 2%
- growth inhibition ([5]; at 3.7 µM): 7%
- growth inhibition [5, 17]: -25%
- growth inhibition ([5]; at 11.0 µM): 2%
- growth inhibition ([5]; at 33.0 µM): 19%
- growth inhibition [5, 18]: 88% (active)
- growth inhibition ([5]; at 50.0 µM): 89.5% (active)
- growth inhibition ([5]; at 100.0 µM): 98% (active)
- growth inhibition ([6]; at 1.2 µM): -14%
- growth inhibition ([6]; at 3.7 µM): -7%
- growth inhibition [6, 17]: -32%
- growth inhibition ([6]; at 11.0 µM): -27%
- growth inhibition ([6]; at 33.0 µM): -18%
- growth inhibition [6, 18]: 42%
- growth inhibition ([6]; at 50.0 µM): 77.2% (active)
- growth inhibition ([6]; at 100.0 µM): 98% (active)
- growth inhibition ([7]; at 1.2 µM): -16%
- growth inhibition ([7]; at 3.7 µM): -29%
- growth inhibition ([7]; at 11.0 µM): -42%
- growth inhibition ([7]; at 33.0 µM): 35%
- growth inhibition ([7]; at 100.0 µM): 97% (active)
- growth inhibition [8, 17]: -2%
- growth inhibition [8, 18]: 22%
- growth inhibition ([8]; at 50.0 µM): 90.6% (active)
- growth inhibition ([9]; at 1.2 µM): -10%
- growth inhibition ([9]; at 3.7 µM): -24%
- growth inhibition ([9]; at 11.0 µM): -25%
- growth inhibition ([9]; at 33.0 µM): -14%
- growth inhibition ([9]; at 100.0 µM): 98% (active)
- growth inhibition [10, 17]: -17%
- growth inhibition [10, 18]: 48%
- growth inhibition ([10]; at 50.0 µM): 72% (active)
- growth inhibition ([11]; at 1.2 µM): -14%
- growth inhibition ([11]; at 3.7 µM): -6%
- growth inhibition [11, 17]: -21%
- growth inhibition ([11]; at 11.0 µM): -13%
- growth inhibition ([11]; at 33.0 µM): -13%
- growth inhibition [11, 18]: 52%
- growth inhibition ([11]; at 50.0 µM): 68.8%
- growth inhibition ([11]; at 100.0 µM): 98% (active)
- growth inhibition ([12]; at 1.2 µM): -8%
- growth inhibition ([12]; at 3.7 µM): -11%
- growth inhibition ([12]; at 11.0 µM): -12%
- growth inhibition ([12]; at 33.0 µM): -8%
- growth inhibition ([12]; at 100.0 µM): 98% (active)
- growth inhibition ([13]; at 1.2 µM): -27%
- growth inhibition ([13]; at 3.7 µM): -30%
- growth inhibition ([13]; at 11.0 µM): -13%
- growth inhibition ([13]; at 33.0 µM): -7%
- growth inhibition ([13]; at 100.0 µM): 98% (active)
- growth inhibition ([14]; at 1.2 µM): 3%
- growth inhibition ([14]; at 3.7 µM): 8%
- growth inhibition ([14]; at 11.0 µM): 9%
- growth inhibition ([14]; at 33.0 µM): 40%
- growth inhibition ([14]; at 100.0 µM): 99% (active)
- growth inhibition [15, 17]: 17%
- growth inhibition [15, 18]: 96% (active)
- growth inhibition ([15]; at 50.0 µM): 74.3% (active)
- growth inhibition ([16]; at 1.2 µM): 1%
- growth inhibition ([16]; at 3.7 µM): -6%
- growth inhibition ([16]; at 11.0 µM): -4%
- growth inhibition ([16]; at 33.0 µM): 4%
- growth inhibition ([16]; at 100.0 µM): 98% (active)

Compound: CN(CCc1ccccn1)c1ccc2c(c1)Cc1ccccc1-2
- growth inhibition ([1]; at 1.2 µM): 1%
- growth inhibition ([1]; at 3.7 µM): 11%
- growth inhibition ([1]; at 11.0 µM): 54%
- growth inhibition ([1]; at 33.0 µM): 45%
- growth inhibition ([1]; at 100.0 µM): 53%
- growth inhibition ([2]; at 1.2 µM): 1%
- growth inhibition ([2]; at 3.7 µM): 7%
- growth inhibition ([2]; at 11.0 µM): 6%
- growth inhibition ([2]; at 33.0 µM): 5%
- growth inhibition ([2]; at 100.0 µM): 2%
- growth inhibition ([3]; at 1.2 µM): 29%
- growth inhibition ([3]; at 3.7 µM): 68%
- growth inhibition ([3]; at 11.0 µM): 91% (active)
- growth inhibition ([3]; at 33.0 µM): 89% (active)
- growth inhibition ([3]; at 100.0 µM): 88% (active)
- growth inhibition ([4]; at 1.2 µM): -3%
- growth inhibition ([4]; at 3.7 µM): -4%
- growth inhibition ([4]; at 11.0 µM): 1%
- growth inhibition ([4]; at 33.0 µM): 3%
- growth inhibition ([4]; at 100.0 µM): 19%
- growth inhibition ([5]; at 1.2 µM): 4%
- growth inhibition ([5]; at 3.7 µM): 26%
- growth inhibition [5, 17]: 20%
- growth inhibition ([5]; at 11.0 µM): 69%
- growth inhibition ([5]; at 33.0 µM): 68%
- growth inhibition [5, 18]: 57%
- growth inhibition ([5]; at 50.0 µM): 90.2% (active)
- growth inhibition ([5]; at 100.0 µM): 67%
- growth inhibition ([6]; at 1.2 µM): -1%
- growth inhibition ([6]; at 3.7 µM): 8%
- growth inhibition [6, 17]: 5%
- growth inhibition ([6]; at 11.0 µM): 26%
- growth inhibition ([6]; at 33.0 µM): 20%
- growth inhibition [6, 18]: 1%
- growth inhibition ([6]; at 50.0 µM): 4.05%
- growth inhibition ([6]; at 100.0 µM): 20%
- growth inhibition ([7]; at 1.2 µM): 1%
- growth inhibition ([7]; at 3.7 µM): 10%
- growth inhibition ([7]; at 11.0 µM): 38%
- growth inhibition ([7]; at 33.0 µM): 37%
- growth inhibition ([7]; at 100.0 µM): 56%
- growth inhibition [8, 17]: 9%
- growth inhibition [8, 18]: 82% (active)
- growth inhibition ([8]; at 50.0 µM): 83.3% (active)
- growth inhibition ([9]; at 1.2 µM): -5%
- growth inhibition ([9]; at 3.7 µM): -16%
- growth inhibition ([9]; at 11.0 µM): -11%
- growth inhibition ([9]; at 33.0 µM): -16%
- growth inhibition ([9]; at 100.0 µM): -5%
- growth inhibition [10, 17]: 0%
- growth inhibition [10, 18]: 10%
- growth inhibition ([10]; at 50.0 µM): -2.25%
- growth inhibition ([11]; at 1.2 µM): 0%
- growth inhibition ([11]; at 3.7 µM): -4%
- growth inhibition [11, 17]: -12%
- growth inhibition ([11]; at 11.0 µM): 13%
- growth inhibition ([11]; at 33.0 µM): 21%
- growth inhibition [11, 18]: 30%
- growth inhibition ([11]; at 50.0 µM): 18.4%
- growth inhibition ([11]; at 100.0 µM): 20%
- growth inhibition ([12]; at 1.2 µM): -1%
- growth inhibition ([12]; at 3.7 µM): -2%
- growth inhibition ([12]; at 11.0 µM): 5%
- growth inhibition ([12]; at 33.0 µM): 4%
- growth inhibition ([12]; at 100.0 µM): 26%
- growth inhibition ([13]; at 1.2 µM): 0%
- growth inhibition ([13]; at 3.7 µM): 3%
- growth inhibition ([13]; at 11.0 µM): 17%
- growth inhibition ([13]; at 33.0 µM): 15%
- growth inhibition ([13]; at 100.0 µM): 31%
- growth inhibition ([14]; at 1.2 µM): 26%
- growth inhibition ([14]; at 3.7 µM): 71% (active)
- growth inhibition ([14]; at 11.0 µM): 88% (active)
- growth inhibition ([14]; at 33.0 µM): 87% (active)
- growth inhibition ([14]; at 100.0 µM): 88% (active)
- growth inhibition [15, 17]: 20%
- growth inhibition [15, 18]: 72% (active)
- growth inhibition ([15]; at 50.0 µM): 77.4% (active)
- growth inhibition ([16]; at 1.2 µM): 46%
- growth inhibition ([16]; at 3.7 µM): 89% (active)
- growth inhibition ([16]; at 11.0 µM): 95% (active)
- growth inhibition ([16]; at 33.0 µM): 94% (active)
- growth inhibition ([16]; at 100.0 µM): 94% (active)
